Hits are enriched below; roughly 11% of the tested compounds scored in any of these assays.
AmpC detergent: AmpC beta-lactamase inhibition with detergent present | P00811 | AmpC hydrolysis of nitrocefin, absorbance 480 nm, 0.01% Triton | Potency, µM (titrated, usually from 114 µM), actives largely listed as inhibitors | 370,000 tested, 0.041% active; further: nearly all actives have a fitted effect of over 25% in size
Target sequence (P00811 whole entry, looked up): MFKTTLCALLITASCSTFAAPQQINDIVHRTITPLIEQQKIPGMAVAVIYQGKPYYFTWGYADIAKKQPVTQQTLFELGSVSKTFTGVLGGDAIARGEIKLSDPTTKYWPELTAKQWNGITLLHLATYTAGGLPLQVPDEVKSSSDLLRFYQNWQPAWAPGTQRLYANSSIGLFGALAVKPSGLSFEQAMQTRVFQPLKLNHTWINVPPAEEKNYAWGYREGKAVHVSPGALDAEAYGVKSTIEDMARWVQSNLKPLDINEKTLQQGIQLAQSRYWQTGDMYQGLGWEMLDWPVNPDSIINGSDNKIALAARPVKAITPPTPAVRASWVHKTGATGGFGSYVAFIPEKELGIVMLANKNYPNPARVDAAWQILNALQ
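AmpC (5.3 nM in the dispensed reagent) in 20 mM phosphate pH 7.0 with 0.01% (detergent screen) or 0.0001% Triton X-100 was preincubated with compounds for 15 min at room temperature. Nitrocefin was then added from an 800 uM solution, and hydrolysis was followed at 480 nm.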
Pf growth 96h: inhibits malaria parasite growth, 96 h. P. falciparum luciferase reporter growth, 96 h. Potency, µM (doses to about 28.7 µM), most hits filed as inhibitors. 320,000 tested, 6.9% active. AID 504834
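Two parasite generations (96 h, 37 C, 5% CO2) of compound exposure in infected erythrocytes (0.05% parasitemia, 2% hematocrit). Luciferase-reporter P. falciparum; decreased luminescence indicates inhibited growth, aimed at apicoplast-acting delayed death.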
HCV inhibitor: HCV inhibition; Huh7.5.1 HCVcc-Cre infection, luciferase reporter, 44 h; Potency, µM (titrated, usually from 41.8 µM), actives largely listed as inhibitors; 340,000 tested, 3.4% active
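Compounds are dispensed onto cells plated 4 h earlier at 1,000 per well, with HCVcc-Cre virus (about 0.5 moi) added next. Following 44 h of culture, luminescent signal is measured for 15 sec after 15 min with substrate at room temperature.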
AMA1 RON2 block: disrupts binding of P. falciparum AMA1 to RON2 | AlphaScreen AMA1-biotinylated RON2 peptide binding | 360,000 tested, 0.2% active | Potency, µM (titrated, usually from 58.2 µM), most hits filed as inhibitors; further: nearly all actives have a fitted effect of over 45% in size
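AMA1 (3D7) with his tag at 25 nM final met compounds first, then biotinylated RON2 peptide at 25 nM; detection used donor plus acceptor beads, 10 µg/mL apiece, read by AlphaScreen after 30 min at room temperature.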
AmpC inh no detg: inhibitors of E. coli AmpC beta-lactamase without detergent; AmpC nitrocefin hydrolysis, absorbance 480 nm, 0.0001% Triton; Potency, µM (series often up to 57.1 µM), most hits filed as inhibitors; 330,000 tested, 0.52% active; further: nearly all actives have a fitted effect of over 20% in size
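AmpC (5.3 nM in the dispensed reagent) in 20 mM phosphate pH 7.0 with 0.01% (detergent screen) or 0.0001% Triton X-100 was preincubated with compounds for 15 min at room temperature. Nitrocefin was then added from an 800 uM solution, and hydrolysis was followed at 480 nm.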
Pf growth 48h: inhibits P. falciparum growth in the first generation, 48 h | P. falciparum luciferase growth in erythrocytes, 48 h | Potency, µM (series often up to 28.7 µM), usual class: inhibitors | 310,000 tested, 5.9% active | AID 504832
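A one-generation exposure of luciferase-tagged malaria parasites in RPMI 1640/Albumax erythrocyte culture, 37 C and 5% CO2. Inhibition is inferred from decreased luminescence after adding detection reagent.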
Numbers stand for hits; . = inactive; ? = inconclusive; / = not tested or not shown; ! = not active in a repeat; [ ] = another dose, or the depositor's remark. The call rests on the fitted dose curve; in most records, active means well fitted curve in the direction sought with a large enough effect; inconclusive means small, poorly fitted or top-dose-only effect, or another doubt; inactive means no such curve, though single readings can be large; an effect the other way counts as inactive or inconclusive.

SMILES | AmpC detergent | Pf growth 96h | HCV inhibitor | AMA1 RON2 block | AmpC inh no detg | Pf growth 48h
COc1cc(/C=N/NC(=O)c2ccc(F)cc2)ccc1OC(=O)c1ccco1 | . | . | . | . | 10µM | .
CC1CCc2c(sc3nnn(CCCCOc4ccc(Cl)cc4)c(=O)c23)C1 (stereo not drawn) | . | / | / | / | / | /
c1ccc2c(-c3nnc(SCc4cn5ccccc5n4)o3)c[nH]c2c1 | . | 11.7µM | . | . | . | /
Cc1ccccc1OCC(O)CN1CCN(CC(O)COc2ccccc2C)C(C)C1 (stereo not drawn) | . | ? | . | . | . | 9.28µM
Cc1ccc(S(=O)(=O)N2CCN(c3ccc4nnc(-c5ccccc5)n4n3)CC2)cc1 | . | ? | . | . | . | /
Cc1ccccc1C1CC(c2ccccc2OC(F)F)Nc2ncnn21 (stereo not drawn) | . | . | . | . | . | ?
Cc1ccc2c(c1)N(C(=O)CCC(=O)NCc1cccs1)CCO2 | . | / | / | / | / | /
O=C(NCC1CCCC(CNC(=O)N2CCc3ccccc32)C1)N1CCc2ccccc21 (stereo not drawn) | . | 5.86µM | ? | . | . | /
O=[N+]([O-])c1ccc(N2CCCC(C(F)(F)F)C2)c2ccncc12 (stereo not drawn) | . | ? | 10µM | ? | . | 13µM
CN1C(=O)NC(c2ccccc2[N+](=O)[O-])C2=C1CC(C)(C)CC2=O (stereo not drawn) | . | 9.3µM | . | . | . | .[0.00184 µM]
COc1cccc(N2CCN(C(=O)C3CCN(S(=O)(=O)c4cccc5nonc45)CC3)CC2)c1 | . | / | / | / | / | /
CCOc1ccc(-c2nonc2NC(=O)c2ccc(C)cc2)cc1OCC | . | / | / | / | / | /
Cc1cc(C)c(CN2CCN(CCCn3ccc(NC(=O)OCc4ccccc4)nc3=O)CC2)c(C)c1 | / | / | 7.9µM | . | / | /
COc1ccc(NS(=O)(=O)c2cc(C)ccc2NC(=O)c2cc(C)oc2C)cc1 | . | . | 13µM! | . | ? | ?
Cc1ccc(C)n1-c1ccc(N2CCOCC2)c(Br)c1 | ? | 15µM | . | . | . | /
Cc1ccc(NC(=O)CN2C(=O)CCc3cc(S(=O)(=O)N4CCOCC4)ccc32)cc1N(C)C | . | / | / | / | / | /
CCC(CO)NCc1cc(OC)c(OCC(=O)NCCc2ccccc2)cc1Br (stereo not drawn) | . | 4.1µM | ? | . | . | ?
Cc1cccc(C)c1OC(=O)CSc1nnc(CNC(=O)c2ccccc2)o1 | . | / | / | / | / | /
O=C(C1=C[C@H](c2csc3ccccc23)C[C@H](OCCCCO)O1)N1CCN(Cc2ccccc2)CC1 | . | 2.3µM | . | . | . | 3.7µM
O=S1(=O)N(CCN2CC=C(c3c[nH]c4cc(F)ccc34)CC2)c2cccc3c2N1CCC3 | . | 0.93µM | ? | ? | . | 1.2µM
Cc1nc2ccc(S(=O)(=O)CCC(=O)Nc3ccc(C(C)C)cc3)cc2s1 | . | / | / | / | / | /
O=C(CCS(=O)(=O)c1cccc2nonc12)Nc1ccc(F)cc1F | . | / | / | / | / | /
CCN(CCNCC(O)COc1ccccc1C(C)C)c1cccc(C)c1 (stereo not drawn) | . | 5.2µM | 13µM | ? | . | 3.3µM
CCOC(=O)c1cccc(P(=O)(C(C)(C)C)C(C)(C)C)c1 | . | . | . | . | . | .
O=C(Nc1cc(-c2nc3ccccc3s2)ccc1Cl)c1cc2ccccc2o1 | . | / | / | / | / | /
SMILES | AmpC detergent | Pf growth 96h | HCV inhibitor | AMA1 RON2 block | AmpC inh no detg | Pf growth 48h
Cc1ccc(-n2nnnc2Sc2nc([N+](=O)[O-])nn2C)cc1C | . | ? | . | . | . | 3.3µM
CCOc1ccc(OCCN2C(=O)c3ccccc3C2=O)cc1 | . | 13µM | . | . | . | ?
CC(C)NC(=O)N1[C@H](c2cccs2)[C@@H](C)C(=O)[C@@H](C)[C@@H]1c1cccs1 | . | / | / | / | / | /
CCc1noc(C)c1C(=O)N1CC(C)OC(C)C1 (stereo not drawn) | ? | . | . | . | . | .
O=C(/C=C\c1ccc2c(c1)OCO2)NC1CC(=O)N(c2cccc(F)c2)C1 (stereo not drawn) | . | / | / | / | / | /
Nc1nc(N)c(N=Nc2ccc(Cl)cc2)c(=O)[nH]1 | . | . | 5.6µM | . | . | .
Cc1ccc(CNC(=O)c2sc3nc4n(c(=O)c3c2C)CCCC4)cc1 | . | / | / | / | / | /
CCCN1C(=O)/C(=C/c2ccc3c(c2)OCO3)NC1=S | ? | 9.3µM | . | . | . | .
CCOC(=O)c1cc(C(=O)NN)c(C)nc1C | . | . | . | . | . | .
CC1CCCCN1c1nc(-c2ccncc2)nc2ccccc12 (stereo not drawn) | . | . | 10µM | . | . | 8.28µM
COc1ccccc1OCC(=O)N/N=C/c1c(O)ccc2ccccc12 | . | ? | / | / | . | 2.6µM
Cc1nc(Sc2ccc(Br)cc2)c(C#N)c(C)c1[N+](=O)[O-] | . | 9.3µM | ? | ? | . | ?
CC(C)COc1cccc(C(=O)Nc2ccc(CN3CCOCC3)cc2)c1 | . | 8.28µM | 3.16µM | . | . | .[0.00184 µM]
CCOC(=O)c1c(C=O)c(C)n(Cc2ccc(Cl)cc2)c1C | . | ? | 8.9µM | . | . | 1.9µM
CC(NO)/C(=N\O)c1cccs1 (stereo not drawn) | . | . | . | . | . | /
CC1(C)CC(=O)c2cc(C(=O)Nc3ccc(Cl)cc3)c(=O)[nH]c2C1 | . | / | / | / | / | /
COc1ccccc1CCNC(=O)C(=O)NCC1OCCCN1S(=O)(=O)c1ccc(F)cc1C (stereo not drawn) | . | ? | 10µM | . | . | .
COc1ccc2nc(/N=C(\N)NC(=O)C(C)(C)C)nc(C)c2c1 | . | . | . | . | . | ?
CCC(CC)C(=O)N1CCc2cc(OC)c(OC)cc2C1COc1ccccc1OC (stereo not drawn) | . | / | / | / | / | /
O=C(CCCN1C(=O)c2cccc3cccc(c23)C1=O)N1CCN(c2ccc(F)cc2)CC1 | . | . | 11.2µM | . | . | ?
COC(=O)c1ccc(N2CCOCC2)c(F)c1 | ? | . | . | . | . | /
CCN(CCCCCN(C)C)Cc1cc2ccccc2o1 | . | 5.2µM | ? | . | . | 10µM
CC(C)Cc1nn2c(=O)cc(COC(=O)c3cccc(NC(=O)c4cccs4)c3)nc2s1 | . | / | / | / | / | /
Cc1ccc2nc(/C(C#N)=C\c3ccc([N+](=O)[O-])o3)[nH]c2c1 | . | ? | ? | . | . | 10µM
